# Reference: PubChem BioAssay
# The source made the active and inactive calls. Unless noted, no rule for the calls is given here.
# Assays:
# [1] = resazurin metabolic signal in HepG2 cells – cell-based, resazurin fluorescence, 24 h, PK04 Diversity Set, profiling panel (AID 1172); conditions: HepG2 viability, higher = more signal; also: test concentration not given here
# [2] = budding yeast growth changes without added modifier – OD600, strain BY4716, 24 h, basal condition, primary screen (AID 1173); conditions: S. cerevisiae BY4716 growth, OD600, 24 h; higher = more signal, called active from +8 up or from −8 down
# [3] = viability profiling in MM1S myeloma cells – cell-based, resazurin fluorescence, basal, 24 h, PK04 Diversity Set, profiling panel (AID 1174); conditions: higher = more signal, called active from +8 up or from −8 down;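 also: MM1S multiple myeloma cell line; test concentration not given here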
# [4] = target: Dihydroorotate dehydrogenase (quinone), mitochondrial (Plasmodium falciparum (isolate 3D7)) (UniProt Q08210); assay: inhibition of P. falciparum DHODH – biochemical, C-terminal His tag, absorbance 600 nm, primary screen (AID 1175); conditions: PfDHODH enzyme, DCIP absorbance 600 nm; higher = more signal, called active from +8 up or from −8 down;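 also: recombinant parasite enzyme with a five histidine tag at its C terminus; test concentration not given here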
# [5] = inhibition of PAO1 biofilm formation – strain PAO1, LB-PBS medium, absorbance 600 nm, primary screen (AID 1176); also: test concentration not given here; conditions: P. aeruginosa PAO1 growth/biofilm, A600, 12 h; higher = more signal
# [6] = growth modulation of vineyard yeast isolate – strain RM11-1a, OD600, basal, 24 h, primary screen (AID 1177);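 also: cultures grown under basal conditions with no added stressor; test concentration not given here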; conditions: S. cerevisiae RM11-1a growth, OD600, 24 h; higher = more signal, called active from +8 up or from −8 down
# [7] = growth of efflux-deficient E. coli DRC39 – strain DRC39, OD650, 24 h, E. coli filamentation inducers, primary screen (AID 1178);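 also: growth measured as culture turbidity by optical density at 650 nm; test concentration not given here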; conditions: E. coli DRC39 acrAB, higher = more signal, called active from +8 up or from −8 down
# [8] = growth of efflux-deficient E. coli DRC39 – strain DRC39, OD650, 48 h, E. coli filamentation inducers, primary screen (AID 1179);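 also: screen aims at cell division blockers that make cells filament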; conditions: E. coli DRC39 delta-acrAB growth, higher = more signal, called active from +8 up or from −8 down
# [9] = viability profiling in RPMI8226 myeloma cells – cell-based, resazurin fluorescence, basal, 24 h, PK04 Diversity Set, profiling panel (AID 1180); conditions: higher = more signal;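 also: RPMI8826 multiple myeloma cell line at 5000 cells per well; test concentration not given here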
# [10] = target: E3 ubiquitin-protein ligase XIAP (Homo sapiens) (UniProt P98170); assay: small molecules binding XIAP protein – biophysical, small-molecule microarray, fluorescence 635 nm, primary screen (AID 1181); conditions: higher = more signal;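 also: score merges 667 nm emission and signal to noise over triplicate slides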
# Sequence of E3 ubiquitin-protein ligase XIAP (Homo sapiens) (P98170 whole entry, looked up): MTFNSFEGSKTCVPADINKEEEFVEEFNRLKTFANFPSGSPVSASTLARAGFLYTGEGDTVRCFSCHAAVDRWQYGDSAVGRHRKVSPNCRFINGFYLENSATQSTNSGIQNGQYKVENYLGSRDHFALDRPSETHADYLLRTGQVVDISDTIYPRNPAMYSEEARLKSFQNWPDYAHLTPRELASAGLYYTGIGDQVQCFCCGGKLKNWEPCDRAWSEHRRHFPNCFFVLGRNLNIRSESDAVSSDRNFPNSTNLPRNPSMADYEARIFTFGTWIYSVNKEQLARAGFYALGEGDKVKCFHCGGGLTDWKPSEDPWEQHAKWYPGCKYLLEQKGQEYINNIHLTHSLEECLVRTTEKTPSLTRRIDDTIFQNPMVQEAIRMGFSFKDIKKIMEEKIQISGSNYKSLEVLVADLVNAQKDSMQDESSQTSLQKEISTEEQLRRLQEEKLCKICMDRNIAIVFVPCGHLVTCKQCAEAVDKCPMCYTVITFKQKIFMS
# Sequence of Dihydroorotate dehydrogenase (quinone), mitochondrial (Plasmodium falciparum (isolate 3D7)) (Q08210 whole entry, looked up): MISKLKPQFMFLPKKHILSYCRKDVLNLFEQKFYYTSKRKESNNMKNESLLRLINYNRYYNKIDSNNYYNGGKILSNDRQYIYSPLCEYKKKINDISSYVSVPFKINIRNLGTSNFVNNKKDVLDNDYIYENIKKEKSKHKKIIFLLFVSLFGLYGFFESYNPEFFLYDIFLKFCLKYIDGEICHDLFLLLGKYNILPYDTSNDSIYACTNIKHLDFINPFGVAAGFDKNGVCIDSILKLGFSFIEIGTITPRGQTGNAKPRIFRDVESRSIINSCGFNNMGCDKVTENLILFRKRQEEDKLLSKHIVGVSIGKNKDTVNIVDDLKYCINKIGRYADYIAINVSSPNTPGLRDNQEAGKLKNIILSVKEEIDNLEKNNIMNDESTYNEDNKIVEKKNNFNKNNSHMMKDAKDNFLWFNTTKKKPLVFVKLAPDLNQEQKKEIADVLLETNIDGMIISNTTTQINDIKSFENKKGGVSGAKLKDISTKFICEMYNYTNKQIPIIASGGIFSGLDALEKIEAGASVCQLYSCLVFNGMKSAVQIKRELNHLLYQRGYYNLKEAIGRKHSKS
SMILES,z-score [1],z-score [2],z-score [3],composite z-score [4],z-score [5],z-score [6],z-score [7],z-score [8],z-score [9],composite z-score [10]
CCc1cc2c(nc1CC)CCN(CCC(C)=NOCC[C@@H]1C=C[C@H](OC(C)=O)[C@@H](COC(C)=O)O1)C2,0.0383,0.859 (inactive),-0.123 (inactive),0.903 (inactive),0.122 (inactive),1.23 (inactive),-0.157 (inactive),-1.33 (inactive),0.154,-0.212
O=C1[C@H]2[C@H]3[C@H](O)[C@H](O)CC(=NOCc4ccccc4)[C@@H]3CC[C@H]2C(=O)N1c1cccc(Oc2ccccc2)c1,0.363,0.204 (inactive),-0.857 (inactive),-0.0818 (inactive),0.741 (inactive),0.056 (inactive),0.796 (inactive),1.4 (inactive),0.173,-0.15
CCN1C(=O)[C@H]2[C@@H]3C(=CC[C@H]2C1=O)C(=O)[C@H]1O[C@H]1[C@H]3O,-1.22,-1.12 (inactive),-5.38 (inactive),-0.0207 (inactive),-0.978 (inactive),-0.628 (inactive),-0.615 (inactive),-0.788 (inactive),-2.17,0.334
CC(C)CON=C1C[C@@H](O)[C@@H](O)[C@@H]2[C@@H]3C(=O)N(Cc4ccccc4)C(=O)[C@@H]3CC[C@H]12,0.0344,-1.11 (inactive),1.15 (inactive),-0.451 (inactive),0.92 (inactive),-1.17 (inactive),0.68 (inactive),-1.08 (inactive),0.851,-0.0436
CCO[C@H](c1cc(OC)cc([N+](=O)[O-])c1OC)[C@H](C)[C@@H](OC)[C@H](C)C=CCC(=O)OC,-0.467,-0.435 (inactive),0.149 (inactive),0.189 (inactive),-0.303 (inactive),-0.147 (inactive),-0.508 (inactive),-0.17 (inactive),0.0951,0.1
COC(=O)CC=C[C@@H](C)[C@@H](C=NOC[C@@H](O)COCc1ccco1)OC,-0.195,-0.656 (inactive),-0.45 (inactive),-0.527 (inactive),-1.23 (inactive),0.12 (inactive),0.539 (inactive),0.803 (inactive),0.11,0.0345
COC(=O)CC=C[C@@H](C)[C@@H](C=NOC[C@@H](C)[C@H](OCc1ccccc1)C(C)C)NS(=O)(=O)c1ccc(C)cc1,-1,-0.0668 (inactive),-0.562 (inactive),1.07 (inactive),-0.291 (inactive),0.391 (inactive),-0.247 (inactive),-1.18 (inactive),0.0833,-0.0844
